# Experimental data: PubChem BioAssay
# Calls of active or inactive are those of the source.
# Tests used:
# [1] = test system: Wnt5a (protein binding on small-molecule microarray); experiment: small molecules binding Wnt5a protein – biophysical, small-molecule microarray, 635/667 nm fluorescence, primary screen (AID 1142); conditions: 635 nm fluorescence, higher = more signal;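 also: fluorescence read at 667 nm with signal to noise per printed feature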
# [2] = ATP-based viability of Huh7 replicon cells – cell-based, CellTiter-Glo luminescence, basal, 48 h, cytotoxicity control for HCV replication inhibitor project, primary screen (AID 1143); conditions: higher = more signal, called active from +8 up or from −8 down;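 also: Huh7 hepatoma cells carrying a hepatitis C replication reporter with no stimulus; test concentration not given here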
# [3] = basal CRE-LacZ reporter activity in PC12 – cell-based, unstimulated, primary screen (AID 1145); conditions: no forskolin, luminescence, 4.5 h, higher = more signal, called active from +8 up or from −8 down
# [4] = forskolin-driven CRE-LacZ activity in PC12 – cell-based, CRE-LacZ reporter, forskolin-stimulated, primary screen (AID 1146); conditions: luminescence, 4.5 h, higher = more signal, called active from +8 up or from −8 down;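 also: PC12 cells with 6xCRE LacZ reporter stimulated by forskolin 10 µM; beta-galactosidase reporter signal reflecting CREB driven transcription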
# [5] = target: Streptavidin (Streptomyces avidinii) (UniProt P22629); experiment: compounds binding control protein streptavidin – biophysical, small-molecule microarray, 635/667 nm fluorescence, artefact control for SMM compound annotation, primary screen (AID 1147); conditions: higher = more signal;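 also: signal reflects streptavidin binding to arrayed compounds as a control protein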
# [6] = probe aInhba binding on compound microarray – biochemical, small-molecule microarray, 635/667 nm fluorescence, primary screen (AID 1148); conditions: higher = more signal;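 also: score merges 667nm spot fluorescence with signal-to-noise for antibody binding to printed compounds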
# Torsin-1A (Homo sapiens) [7] = target: Torsin-1A (Homo sapiens) (UniProt O14656); experiment: TOR1A wild-type binding on microarray – cell lysate, small-molecule microarray, lysate, 635/667 nm, primary screen (AID 1149); conditions: COS7 hTOR1A-WT lysate, 635 nm fluorescence, higher = more signal
# Torsin-1A (Homo sapiens) [8] = target: Torsin-1A (Homo sapiens) (UniProt O14656); experiment: torsin A mutant lysate binding on microarrays – cell lysate, small-molecule microarray, COS7 lysate, 635/667 nm fluorescence, primary screen (AID 1150); conditions: COS7 hTOR1A mutant lysate, 635 nm fluorescence, higher = more signal;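 also: score pools 667 nm emission and signal to noise measuring lysate protein binding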
# [9] = test system: Sonic hedgehog protein (Shh); experiment: Sonic hedgehog microarray binding compounds – biochemical, small-molecule microarray, 635/667 nm fluorescence, primary screen (AID 1151); conditions: 635 nm fluorescence, higher = more signal;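 also: Shh protein binding to compounds spotted on small-molecule microarray slides; score combines spot fluorescence intensity with signal-to-noise across triplicate slides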
# [10] = optical density shifts of acrAB sulA E. coli – strain DRC41, OD650, 48 h, E. coli filamentation inducer project, primary screen (AID 1152); conditions: higher = more signal, called active from +8 up or from −8 down;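 also: E. coli MC1000 strain DRC41 lacking acrAB efflux pump and sulA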
# [11] = probe aLefty1 binding on compound microarray – biochemical, small-molecule microarray, 635/667 nm fluorescence, primary screen (AID 1153); conditions: higher = more signal;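 also: score merges spot fluorescence with signal-to-noise ratio from the scanned slide images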
# [12] = plasmodial surface anion channel blockers, osmotic lysis – cell-based, P. falciparum Indochina, OD700, 1 h, primary screen (AID 1154); conditions: P. falciparum Indochina infected RBC osmotic lysis, higher = more signal, called active from +8 up or from −8 down
# [13] = plasmodial surface anion channel blockers, osmotic lysis – cell-based, P. falciparum Indochina, OD700, 2 h, primary screen (AID 1155);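 also: lysis reports solute entry through the parasite surface anion channel PSAC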; conditions: P. falciparum Indochina infected erythrocytes, higher = more signal, called active from +8 up or from −8 down
# [14] = changes in parasitized red cell lysis, either direction – P. falciparum Indochina, OD700, 3 h, PSAC antagonist project, primary screen (AID 1156); conditions: P. falciparum-infected erythrocytes, osmotic lysis, higher = more signal, called active from +8 up or from −8 down
# [15] = plasmodial surface anion channel blockers, osmotic lysis – cell-based, P. falciparum Indochina, OD700, 18 h, primary screen (AID 1157); conditions: P. falciparum Indochina infected erythrocytes, osmotic lysis OD700, 18 h; higher = more signal, called active from +8 up or from −8 down
# [16] = S6 kinase pathway phospho-S6 level changes – cell-based, A549, cytoblot, luminescence, serum-stimulated, primary screen (AID 1158); conditions: 5 h, higher = more signal;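 also: serum-stimulated A549 lung adenocarcinoma cells; signal is phosphorylated S6 detected by cytoblot immunostaining with HRP secondary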
# [17] = target: NADPH oxidase 2 (Homo sapiens) (UniProt P04839); experiment: compounds shifting NOX2 Amplex Red fluorescence – cell-based, HEK293-NOX2, PMA-stimulated, NOX inhibitor project, primary screen (AID 1159); conditions: 45 min, higher = more signal, called active from +8 up or from −8 down; also: test concentration not given here
# [18] = target: NADPH oxidase 4 (Homo sapiens) (UniProt Q9NPH5); experiment: compounds shifting NOX4 Amplex Red fluorescence – cell-based, HEK293-NOX4, tetracycline-induced, NOX inhibitor project, primary screen (AID 1160); conditions: HEK293-NOX4, Amplex Red H2O2 fluorescence, 45 min; higher = more signal, called active from +8 up or from −8 down
# [19] = target: NADPH oxidase 5 (Homo sapiens) (UniProt Q96PH1); experiment: compounds shifting NOX5 Amplex Red fluorescence – cell-based, HEK293-NOX5, NOX inhibitor project, primary screen (AID 1161); conditions: HEK293-NOX5, ionomycin, 45 min, higher = more signal
# [20] = compound effects on lung adenocarcinoma cell viability – A549, calcein-AM fluorescence, 48 h, basal, profiling panel (AID 1162); conditions: higher = more signal; also: test concentration not given here
# Chain of NADPH oxidase 2 (Homo sapiens) (P04839 whole entry, looked up): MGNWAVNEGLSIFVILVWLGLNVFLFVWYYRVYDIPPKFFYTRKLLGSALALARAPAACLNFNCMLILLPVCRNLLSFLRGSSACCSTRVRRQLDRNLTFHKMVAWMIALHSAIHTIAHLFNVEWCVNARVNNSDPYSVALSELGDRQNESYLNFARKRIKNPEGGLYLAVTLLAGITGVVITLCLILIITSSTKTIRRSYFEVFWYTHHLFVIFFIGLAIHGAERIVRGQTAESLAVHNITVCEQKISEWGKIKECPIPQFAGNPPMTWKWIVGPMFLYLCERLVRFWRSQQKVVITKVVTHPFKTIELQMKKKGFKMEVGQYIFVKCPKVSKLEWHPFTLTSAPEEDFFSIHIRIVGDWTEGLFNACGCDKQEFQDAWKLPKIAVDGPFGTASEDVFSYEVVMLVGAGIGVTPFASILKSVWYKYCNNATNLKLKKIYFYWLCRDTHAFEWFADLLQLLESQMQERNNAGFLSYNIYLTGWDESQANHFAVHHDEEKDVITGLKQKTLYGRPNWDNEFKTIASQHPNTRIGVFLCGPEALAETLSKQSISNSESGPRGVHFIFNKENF
# Chain of Streptavidin (Streptomyces avidinii) (P22629 whole entry, looked up): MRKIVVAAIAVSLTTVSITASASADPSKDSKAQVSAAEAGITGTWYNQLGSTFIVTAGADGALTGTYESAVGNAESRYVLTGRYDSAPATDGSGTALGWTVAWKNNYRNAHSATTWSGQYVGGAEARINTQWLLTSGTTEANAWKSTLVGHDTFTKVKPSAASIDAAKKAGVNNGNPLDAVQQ
# Chain of NADPH oxidase 5 (Homo sapiens) (Q96PH1 whole entry, looked up): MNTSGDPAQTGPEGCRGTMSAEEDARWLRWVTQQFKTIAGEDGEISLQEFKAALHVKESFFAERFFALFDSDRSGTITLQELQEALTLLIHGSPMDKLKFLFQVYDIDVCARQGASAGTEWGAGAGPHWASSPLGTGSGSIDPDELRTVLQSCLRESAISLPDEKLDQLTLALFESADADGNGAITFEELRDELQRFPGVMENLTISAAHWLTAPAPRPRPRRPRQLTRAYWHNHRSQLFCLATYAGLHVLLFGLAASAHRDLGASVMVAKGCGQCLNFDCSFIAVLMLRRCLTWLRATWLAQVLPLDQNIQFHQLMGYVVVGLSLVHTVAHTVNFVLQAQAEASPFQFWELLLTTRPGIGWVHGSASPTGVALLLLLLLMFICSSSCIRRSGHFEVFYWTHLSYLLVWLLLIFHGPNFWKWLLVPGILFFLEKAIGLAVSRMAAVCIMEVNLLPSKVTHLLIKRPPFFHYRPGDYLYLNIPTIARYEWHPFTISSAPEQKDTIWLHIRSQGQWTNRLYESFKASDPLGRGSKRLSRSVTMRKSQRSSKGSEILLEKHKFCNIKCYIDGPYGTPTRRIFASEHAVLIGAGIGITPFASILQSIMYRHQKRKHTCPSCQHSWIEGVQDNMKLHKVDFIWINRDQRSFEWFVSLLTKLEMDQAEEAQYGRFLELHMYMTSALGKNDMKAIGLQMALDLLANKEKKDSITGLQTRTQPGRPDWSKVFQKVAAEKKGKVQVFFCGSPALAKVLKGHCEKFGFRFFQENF
# Chain of Torsin-1A (Homo sapiens) (O14656 whole entry, looked up): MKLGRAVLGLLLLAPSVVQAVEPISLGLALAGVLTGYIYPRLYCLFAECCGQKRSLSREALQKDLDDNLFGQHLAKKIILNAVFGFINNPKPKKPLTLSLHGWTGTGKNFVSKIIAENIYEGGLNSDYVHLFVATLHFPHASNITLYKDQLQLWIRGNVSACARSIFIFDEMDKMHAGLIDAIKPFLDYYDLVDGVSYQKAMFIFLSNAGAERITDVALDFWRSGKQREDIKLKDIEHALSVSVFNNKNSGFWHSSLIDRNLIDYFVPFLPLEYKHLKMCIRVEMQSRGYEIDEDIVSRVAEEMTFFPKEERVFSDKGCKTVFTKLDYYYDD
# Chain of NADPH oxidase 4 (Homo sapiens) (Q9NPH5 whole entry, looked up): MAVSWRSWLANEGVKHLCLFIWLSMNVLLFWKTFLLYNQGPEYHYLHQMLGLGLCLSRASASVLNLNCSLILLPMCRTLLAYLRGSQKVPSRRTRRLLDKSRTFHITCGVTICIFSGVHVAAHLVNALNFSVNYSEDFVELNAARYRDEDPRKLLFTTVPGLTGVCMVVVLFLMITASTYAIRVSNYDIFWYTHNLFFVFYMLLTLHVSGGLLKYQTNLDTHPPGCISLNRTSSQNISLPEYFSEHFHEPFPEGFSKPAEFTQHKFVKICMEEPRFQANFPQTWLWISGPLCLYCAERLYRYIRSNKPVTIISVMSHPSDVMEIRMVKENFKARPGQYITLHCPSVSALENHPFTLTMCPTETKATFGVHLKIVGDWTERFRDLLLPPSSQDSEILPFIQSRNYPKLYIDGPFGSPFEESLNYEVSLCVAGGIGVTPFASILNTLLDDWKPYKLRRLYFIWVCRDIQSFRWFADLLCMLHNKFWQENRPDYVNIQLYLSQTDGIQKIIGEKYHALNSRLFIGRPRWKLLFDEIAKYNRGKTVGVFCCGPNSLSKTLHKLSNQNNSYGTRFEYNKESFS
SMILES,composite z-score [1],z-score [2],z-score [3],z-score [4],composite z-score [5],composite z-score [6],composite z-score (Torsin-1A (Homo sapiens) [7]),composite z-score (Torsin-1A (Homo sapiens) [8]),composite z-score [9],z-score [10],composite z-score [11],z-score [12],z-score [13],z-score [14],z-score [15],z-score [16],z-score [17],z-score [18],z-score [19],z-score [20]
COc1ccc([Si](C)(C)[C@H]2[C@H](CC(=O)N3Cc4ccccc4C[C@H]3CO)O[C@@]3(C(=O)N(Cc4cccc(N5C(=O)COc6ccccc65)c4)c4ccccc43)[C@@H]2C)cc1,0.283,-3.87 (inactive),3.47 (inactive),-1.86 (inactive),0.22,-0.0986,0.562,0.212,2,0.578 (inactive),-0.0035,3.46 (inactive),1.76 (inactive),1.69 (inactive),1.04 (inactive),0.0515,-1.37 (inactive),-0.307 (inactive),-2.34,0.486
CC(C)(C)OC(=O)CC[C@]1(C(=O)NCc2ccccc2)N=C(c2ccc(OCCCO)cc2)O[C@H]1c1ccccc1N=[N+]=[N-],1.11,-3.04 (inactive),1.13 (inactive),-1.4 (inactive),1.71,0.317,0.466,0.78,0.425,1.78 (inactive),0.598,30.9 (active),27.9 (active),2.08 (inactive),6.66 (inactive),1.55,-2.28 (inactive),-0.17 (inactive),-2.3,0.117
C=CCNC(=O)[C@@H]1[C@H]2C(=O)O[C@H](c3ccccc3)[C@H](c3ccccc3)N2[C@H](c2ccc(O)cc2)[C@@]12C(=O)N(C(=O)OCCOC)c1ccc(C#Cc3ccc(OC)cc3)cc12,0.334,-2.94 (inactive),-0.203 (inactive),0.417 (inactive),0.256,0.0627,0.808,0.54,1.06,1.58 (inactive),-0.0222,2.52 (inactive),1.19 (inactive),-0.264 (inactive),0.804 (inactive),-0.0456,0.957 (inactive),-0.276 (inactive),1.9,-0.413
COc1ccc([Si](C)(C)[C@@H]2[C@@H](CCn3cc(CCO)nn3)O[C@]3(C(=O)N(Cc4ccc(N5C(=O)c6cccc7cccc5c67)cc4)c4ccccc43)[C@H]2C)cc1,0.0378,-7.93 (inactive),0.353 (inactive),-1.65 (inactive),0.256,-0.0529,0.815,0.609,0.907,1.93 (inactive),0.457,6 (inactive),0.758 (inactive),-1.06 (inactive),-1.22 (inactive),2.29,2.23 (inactive),1.62 (inactive),1.42,-1.32
CC(C)C(CO)N1C(=O)[C@@H]2[C@H]3C(=O)OCC=C[C@H]3OC23C=CCN(Cc2ccccc2)C(=O)[C@@H]13 (stereo not given in full),-0.353,-0.524 (inactive),0.325 (inactive),0.559 (inactive),-1.32,-0.195,-0.411,-1.02,0.565,1.64 (inactive),-0.268,0.379 (inactive),-0.0407 (inactive),1.32 (inactive),-0.16 (inactive),-0.257,1.5 (inactive),0.118 (inactive),1.61,-0.769
CC(C)C(=C=CC[C@H](O)c1ccc(OCCO)cc1)C[C@H](O)COCc1ccccc1,0.317,-3.34 (inactive),12.1 (active),-0.14 (inactive),0.192,-0.0986,1.11,1.42,1.96,0.811 (inactive),0.0751,20.1 (active),4.54 (inactive),1.7 (inactive),0.923 (inactive),-0.474,-0.557 (inactive),-0.142 (inactive),-1.87,0.153
CCN(CC)c1ccc(N2CC=CC34O[C@@H]5C=CCOC(=O)[C@@H]5[C@H]3C(=O)N(C(CO)C(C)C)[C@@H]4C2=O)cc1 (stereo not given in full),-0.191,-0.524 (inactive),0.471 (inactive),0.6 (inactive),-0.258,-0.391,-0.156,-0.701,0.0806,1.38 (inactive),0.189,-0.185 (inactive),-0.262 (inactive),1.21 (inactive),0.135 (inactive),-0.369,0.787 (inactive),0.196 (inactive),1.23,-0.0755
CC(C)C[C@@H]1NC(=O)[C@@]23C(=O)N[C@@H](Cc4ccccc4)C2[C@H](C)[C@@]2(C)O[C@H]2C3/C=C/C/C=C\CNC(=O)[C@H](Cc2ccccc2)NC1=O (stereo not given in full),-0.108,-4.13 (inactive),4.56 (inactive),-2.06 (inactive),-0.198,-0.082,0.305,0.384,0.46,1.76 (inactive),-0.147,1.53 (inactive),-0.0735 (inactive),0.966 (inactive),0.256 (inactive),0.497,-0.188 (inactive),0.692 (inactive),-3.15,0.823
Cc1ccc(N2C(=O)c3ccccc3[C@](C)(C(=O)NC3CC3)[C@@H]2c2ccc(CO)cc2)nc1,0.119,0.0401 (inactive),-0.619 (inactive),-0.732 (inactive),-0.468,0.0053,0.141,1.06,0.496,1.3 (inactive),-0.0162,0.262 (inactive),-0.236 (inactive),0.151 (inactive),-0.0411 (inactive),0.199,-0.712 (inactive),0.504 (inactive),0.398,0.434
